EBV LMP1 NFkB: EBV LMP1-driven NF-kappaB luciferase reporter inhibitors, primary screen, cell-based, luminescence, single point; LMP1-induced NF-kappaB luciferase reporter cells; AID 504558, 2011; hit rate 0.69% among 350,000; inhibition, % at 12.5 µM; in the data active means inhibition above about 41%; inconclusive means no clear call, values can overlap the other calls;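 further: 0% = neutral control wells and 100% = reference inhibitor control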
Shn3 3UTR inh: reduction of Shn3 3'UTR firefly luciferase signal, primary screen, Schnurri-3 inhibitor project, cell-based, Clone20 osteoblasts, set 2; Clone20 osteoblast Shn3 3'UTR firefly luciferase, 24 h; hit rate 0.52% among 360,000; inhibition, % at 12.5 µM;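 active means mean inhibition of at least 75% with every replicate also reaching 75%; inconclusive means mean inhibition at least 75% but some replicate below; inactive means mean inhibition below 75%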;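 further: 0% = median of neutral control wells and 100% = pilot-screen positive control compound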
PAX8 inh HTS: inhibitors of PAX8-driven TPO luciferase reporter, primary screen, RMG-I cells, single concentration. hit rate 1.2% among 360,000. inhibition, % at 12.6 µM. SteadyGlo, 24 h;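 active means mean replicate inhibition at least 60% with every replicate also reaching 60%; inconclusive means only one of the two criteria is met; inactive means mean below 60% and not all replicates reaching 60%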;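 further: luciferase light reporting Pax8 driven TPO promoter activity; plate controls were median of neutral control wells for no effect and mitoxantrone controls for full effect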
MITF TRPM1 inh: inhibitors of MITF-dependent TRPM1 promoter reporter, primary screen, cell-based, SK-MEL-5, single point, luciferase; SK-MEL-5 TRPM1 promoter luciferase, 24 h; inhibition, % at 12.5 µM; hit rate 0.83% among 330,000; AID 488899, 2010;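 active means mean inhibition across replicates of 60% or more, whatever share of single replicates reaches that level; inconclusive means some that reach 60%, reason not given; inactive means mean inhibition across replicates below 60%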
aSyn 5UTR inh: MLPCN primary screen, SNCA 5' untranslated region. alpha-synuclein 5'UTR reporter, inhibitor activity. inhibition, % (tested at 7.5 µM). hit rate 0.82% among 300,000; in the data active means inhibition above about 60%; inconclusive means no clear call, values can overlap the other calls;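 further: H4 neuroglioblastoma cells stably carrying SNCA 5'UTR luciferase fusion; 0% = DMSO wells and 100% = positive control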
* hit, by the source's call; u = inconclusive; x = not tested or not shown. An excerpt weighted towards active compounds, which were near 2.1% of everything screened.

SMILES | EBV LMP1 NFkB | Shn3 3UTR inh | PAX8 inh HTS | MITF TRPM1 inh | aSyn 5UTR inh
O=C1NC(Cc2ccccc2)c2nc3ccccc3c(=O)n2-c2cc3ccccc3cc21 (stereo not drawn) | -3 | 11 | 48 | x | x
O=C(NC(Nc1ncc(S(=O)(=O)c2ccc([N+](=O)[O-])cc2)s1)(C(F)(F)F)C(F)(F)F)c1ccc(Cl)cc1 | 24 | 23 | 76* | 18 | 73*
O=[N+]([O-])c1ccc(-c2nc(C(Cl)Cl)c3ccccc3n2)cc1 | 20 | 67 | 3 | 66* | 129*
Cc1c(N2C(=O)/C(=C/C3CC=CCC3)SC2=S)c(=O)n(-c2ccccc2)n1C (stereo not drawn) | x | -17 | -9 | x | 30
O=C(NCc1ccccc1)NC1(C(=O)Nc2ccc3c(c2)OCCO3)CCCCC1 | 1 | 50 | x | 65* | -36
COc1ccccc1C#Cc1ccc2c(c1)O[C@@H](CN(C)Cc1cccnc1)[C@H](C)CN([C@H](C)CO)S2(=O)=O | x | x | 84* | x | x
O=C1c2ccccc2C(=O)c2[nH]cnc21 | -7 | 17 | 2 | 43 | 18
CCOc1ccc(NCc2cccn2-c2nnc(N3CCC(C(=O)NCCCN4CC(C)CC(C)C4)CC3)s2)cc1 (stereo not drawn) | -8 | -11 | 8 | 90* | -48
C[C@H]1CN([C@@H](C)CO)C(=O)c2cc(NS(=O)(=O)c3ccccc3)ccc2O[C@@H]1CN(C)Cc1ccc(Oc2ccccc2)cc1 | x | x | 92* | x | x
O=[N+]([O-])c1cc(Cl)ccc1Sc1ccccn1 | 8 | x | -13 | 0 | 14
CCOC(=O)c1[nH]c2ccc(F)cc2c1NC(=O)C(C)N1CCc2cc(OC)c(OC)cc2C1 (stereo not drawn) | -13 | 13 | x | 11 | -4
CCCCCc1cc(=O)oc2c(C(CCN(CC)CC)c3ccc(OC)cc3)c(OC)cc(OC)c12 (stereo not drawn) | -3 | -15 | 24 | 81* | -5
C[C@@H]1CN([C@H](C)CO)C(=O)c2cc(NC(=O)Cc3ccccc3)ccc2O[C@@H](C)CCCCO[C@@H]1CN(C)Cc1ccc(C(=O)O)cc1 | x | x | -7 | x | x
C[C@@H]1CCCCO[C@H](CN(C)C(=O)NC2CCCCC2)[C@H](C)CN([C@@H](C)CO)C(=O)c2cc(NS(=O)(=O)c3ccc(Cl)cc3)ccc2O1 | x | x | 80* | x | x
CCOC(=O)c1c(NC(=O)COc2ccccc2OCC)sc2c1CC(C)(C)NC2(C)C | 4 | -86 | x | 84* | 21
O=C(CN1C(=O)c2ccccc2S1(=O)=O)c1ccc(OC(F)F)cc1 | 82* | 74 | x | 65* | 86*
Cc1ccc(S(=O)(=O)Nc2ccc3c(c2)C(=O)N([C@H](C)CO)C[C@H](C)[C@H](CN(C)Cc2ccc(Cl)c(Cl)c2)OCCCC[C@@H](C)O3)cc1 | x | x | 45 | x | x
O=C(CN1C(=O)c2ccccc2S1(=O)=O)c1ccccc1F | 45* | 48 | 33 | 26 | 82*
O=C(CCl)Nc1ccc(-c2ccccc2)cc1 | 11 | 45 | 46 | 65* | -20
Cc1cc(N/N=C/c2ccccc2O)nc(-c2ccccc2O)n1 | -2 | 2 | 3 | 6 | 25
C[C@@H]1CN([C@@H](C)CO)C(=O)c2cc(NC(=O)Nc3ccc4c(c3)OCO4)ccc2O[C@@H](C)CCCCO[C@@H]1CN(C)Cc1ccc(C(F)(F)F)cc1 | x | x | 27 | x | x
COc1ccc(N(CC(=O)Nc2cc(Cl)ccc2C)S(=O)(=O)c2c(C)noc2C)cc1 | -5 | -7 | 41 | 13 | 78*
C#Cc1ccc([C@@H]2C=C(C(=O)N3CCN(Cc4ccccc4)CC3)O[C@H](OCCCCO)C2)cc1 | 37 | 93* | x | 49 | 99*
C#CCN(C[C@H]1[C@H](OC(=O)Nc2cccs2)[C@H](OC(=O)Nc2cccs2)C[C@H]2C(=O)N(c3ccccc3)C(=O)[C@@H]12)S(=O)(=O)c1ccc(C)cc1 | 0 | 15 | -24 | x | x
Cc1ccc(S(=O)(=O)Nc2ccc3c(c2)C(=O)N([C@@H](C)CO)C[C@H](C)[C@@H](CN(C)S(=O)(=O)c2ccc(F)cc2)OCCCC[C@@H](C)O3)cc1 | x | x | 20 | x | x
SMILES | EBV LMP1 NFkB | Shn3 3UTR inh | PAX8 inh HTS | MITF TRPM1 inh | aSyn 5UTR inh
CNc1ccc(Br)cc(C(=O)/C=C/c2ccc(Cl)cc2Cl)c1=O | 18 | -6 | 66* | 31 | -45
CC(Oc1cccc(Br)c1)C(=O)NNC(=O)c1ccccn1 (stereo not drawn) | 33 | u | x | 82* | x
COc1ccc(S(=O)(=O)Nc2ccccc2SC)cc1C | 2 | 10 | x | 16 | -6
O=C(OCc1nnc(-c2ccccc2)o1)C12CC3CC(CC(Br)(C3)C1)C2 | -14 | -36 | -52 | -39 | -105
O=C(Nc1ccc2oc(-c3ccncc3)nc2c1)c1ccccc1 | 4 | -4 | -7 | 3 | -17
CC1=NC(=O)C(N=Nc2cccc(C(=O)O)c2)N1c1ccccc1 (stereo not drawn) | 37 | -7 | x | 81* | 13
O=C(C[C@H]1CC[C@@H]2[C@H](COC[C@H](O)CN2S(=O)(=O)c2ccccc2)O1)Nc1ccc(-c2ccccc2)cc1 | x | x | 63* | x | x
C[C@H]1CCCCO[C@H](CN(C)C(=O)Nc2ccc(C(F)(F)F)cc2)[C@@H](C)CN([C@@H](C)CO)C(=O)c2cc(NC(=O)Nc3ccc(C(F)(F)F)cc3)ccc2O1 | x | x | 8 | x | x
O=C(Nc1ccc2oc(=O)ccc2c1)c1ccc(-c2cccc(Cl)c2)o1 | -37 | 25 | 26 | -5 | 14
CCOc1ccc2ccccc2c1/C=N\NC(=O)OC | -5 | 6 | 141* | 7 | -13
Cc1cc2cc(CN(Cc3ccco3)S(=O)(=O)c3c(C)ccc4nsnc34)c(=O)[nH]c2cc1C | 44* | 11 | x | 56 | 89*
CCC(C)(C)c1ccc(OCCCC[n+]2ccc(C)cc2)c(C(C)(C)CC)c1 | x | x | 85* | x | 25
CS(=O)(=O)N1CCN(CCN2C(=O)c3cccc4cccc(c34)C2=O)CC1 | 4 | -4 | 19 | -4 | -12
CCN(Cc1ccncc1)C(=S)Nc1ccc(Cl)cc1 | -4 | 49 | -9 | -2 | 6
Cc1cc(N2CCCC2=O)cc(C)c1S(=O)(=O)Nc1c(C)nn(C)c1C | 49* | 14 | 13 | 4 | -9
COc1ccc(-c2cc(NC=O)c3ncc(-c4ccc(OC)c(OC)c4)n3c2)cc1OC | x | 35 | 53 | x | x
C[C@H](CO)N1C[C@H](C)[C@@H](CN(C)C(=O)Nc2ccc(F)cc2)OCCCC[C@H](C)Oc2ccc(NC(=O)Nc3ccc(C(F)(F)F)cc3)cc2C1=O | x | x | 39 | x | x
COc1cc(OC)c2c(-c3cccc(-c4ccc(N(C)C)cc4)c3)cc(=O)oc2c1 | 14 | 31 | 77* | 56 | x
C[C@@H]1CN([C@H](C)CO)S(=O)(=O)c2ccc(C#Cc3ccncc3)cc2O[C@H]1CN(C)C(=O)C1CCCCC1 | x | x | 78* | x | x
C=CCn1c(SCc2ccc3nonc3c2)nnc1-c1cccs1 | 71* | 23 | 16 | 6 | 29
CN(C)c1ccc(C=NNC(=O)c2cccc3ccccc23)c(Cl)c1 | 74* | 9 | 28 | 6 | x
O=C1C=CC(=O)c2c(O)c(CO)c(CO)c(O)c21 | -1 | -4 | 1 | 103* | x
